# Measured values published in PMC12136788.
# Substitutions are numbered along the chain they refer to. In all, about 24,000 sequences were measured (“enrichment r”: median about 0.99, highest 2% from about 3.7 on). The list comes from a sample in which the highest values are over-represented; it also holds similar and randomly drawn sequences.
# T1: UNK ZnF1-3 (human, UniProt Q9C0B0 31-174)
# T1 sequence: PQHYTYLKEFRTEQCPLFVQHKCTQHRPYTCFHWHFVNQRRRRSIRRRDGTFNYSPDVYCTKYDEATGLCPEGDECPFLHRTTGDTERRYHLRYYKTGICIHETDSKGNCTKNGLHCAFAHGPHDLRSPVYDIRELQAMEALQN
# B1: chr16:94690093:94690094:+_ENSMUSG00000040785_ENSMUST00000117648|mus_mus|FALSE|FALSE (ssRNA)
# RNA: GGGAGUUCUACAGUCCGACGAUCUGGGACUCCUGUGAGCAGACAGCAUCUUCCCAGGGUAAAAAAAAAAAAUAGCCAAUACUAAUUUAAAAAGUAUUUUAUAAUUGAUUACCAAAAUGUAGAUUAAUUGAAUCAUAAGCACUUCAACAGAGGAUUGAGCAUCA
# B2: chr7:125984895:125984896:+_ENSMUSG00000030982_ENSMUST00000106553|mus_mus|motif|central (ssRNA)
# RNA: GGGAGUUCUACAGUCCGACGAUCGUAGAAGGCAAGAGCUUAAAACCAAUCUGUAUAAAAGUAAAAAUAACAAAAACUUCGGAAUUCCAGGAAGAGUUAAUGGCAGCCAAGCAGAUCUUCCAGGAUGUGGCACUGGGACUCCCGCAACAGAGGAUUGAGCAUCA
# B3: chrX:98838459:98838460:+_ENSMUSG00000034160_ENSMUST00000044475|mus_mus|FALSE|FALSE (ssRNA)
# RNA: GGGAGUUCUACAGUCCGACGAUCUCCCAAAUUCGAAUAGGCUUCUGCUAGAAGGGGAUUCUGUUUAAUUGCCAAGGUGCUAAAAUGAGCAGAUCUGUCCAGCCUUCGACACUGGAAGUGUAUAGAUGAAAGUAAUAAAAGAACCAACAGAGGAUUGAGCAUCA
# B4: chr16:94690093:94690094:+_ENSMUSG00000040785_ENSMUST00000117648|mus_mus|motif|central (ssRNA)
# RNA: B1 RNA with U82G, A83G
# B5: chr12:16048344:16048345:+_ENSG00000023734_ENST00000419869|hu_hu|hu_hu_hu_mus_True|18_78 (ssRNA)
# RNA: GGGAGUUCUACAGUCCGACGAUCAGAUCGUCCAUAAGUAAUAACCAAAAUCUCUCCCUCAGGAAUAUACUCCAUGCUGCUAACAGACAUAUUAAAAUUCAGAGAUUUCACUUCUGUCAUAGUAGCAUGAUCCCAGAGCCGAACCAACAGAGGAUUGAGCAUCA
# B6: chr4:6323411:6323412:-_ENSMUSG00000028245_ENSMUST00000029910|mus_hu|FALSE|FALSE (ssRNA)
# RNA: GGGAGUUCUACAGUCCGACGAUCAGAAAAAUAUUUUUAAUGUAGAAAAGAUGAAUAGCUGUAAUGAAAUACAAACCGUUCCUAUACACAGUAAACUUACUAAGAACUGCUAAUCCUUCUCCAGGUUCUUAGAAUCUGGGUACACAACAGAGGAUUGAGCAUCA
# B7: chr12:16048344:16048345:+_ENSG00000023734_ENST00000419869|hu_hu|hu_hu_hu_mus_True|8_18 (ssRNA)
# RNA: B5 RNA with C57U, G135A
# B8: chr12:42180722:42180723:-_ENSMUSG00000036295_ENSMUST00000043884|mus_hu|mus_mus_mus_hu_True|58_108 (ssRNA)
# RNA: GGGAGUUCUACAGUCCGACGAUCCUGUAGGAGCAGAAUCUGUGUGUUAGCUGGCAAUCUGGCUGGGAAAGUUAAAAGCCCUAAAUCAUUACAAUCCACUGUAGAUGCUUCCAUAUAAAUGGAUCUGGGUGUAAACCAAGGCCUCAACAGAGGAUUGAGCAUCA
# B9: 109710003_109710123_2987_3pUTR_ENSMUSG00000031924_ENSMUST00000034400|mouse|control|control (ssRNA)
# RNA: GGGAGUUCUACAGUCCGACGAUCUUCUGCCUCCCAAGUGCUGGGAUUAAAGAUUUAAAAAAAAAAAAGCAUCCUUUUUAUAUAAUAUAAAAUGACAUUACAUUAUCAGUAGUUCAAAAGAAGCCCUGGGUAUUGACGGAUUUCCAACAGAGGAUUGAGCAUCA
# B10: 74654529_74654649_2250_CDS_ENSG00000113161_ENST00000287936|human|control|control (ssRNA)
# RNA: GGGAGUUCUACAGUCCGACGAUCUCUGACAACCUUGGCUGGAAUGACAGCUUCACAAACAACAGAUUUUCCUCUUCCCUCUAUCCAAUUUAUAGCAGCAGGUUUCUUGUCAGUACAAUAGUUACCACUAACGGCUAGAAUCUGCAACAGAGGAUUGAGCAUCA
# B11: chr22:19452774:19452775:-_ENSG00000070010_ENST00000399523|hu_hu|hu_hu_hu_mus_False|18_88 (ssRNA)
# RNA: GGGAGUUCUACAGUCCGACGAUCCUUCUCAUUGUAGUUGAUAGCAAUCACAUCCCCAGUCGUCAGACAGGCGAAGUUUCUCAAUGCAUUUUCUAAUACCGCUUUAGGGUUGGUAAUGUCCAGGAAGUCUGGGCUCUGAGGCUGCAACAGAGGAUUGAGCAUCA
# B12: chrX:100667754:100667755:+_ENSG00000126945_ENST00000316594|hu_hu|FALSE|FALSE (ssRNA)
# RNA: GGGAGUUCUACAGUCCGACGAUCUCCGUAUCUAUGAUCAGACAUUCCUGAAAAACAGUAAUUGAGGUCUCUUCCAAAUCUAUCAGACCCAAAGCCAUAUCCAUCAUUAUAGCCACCAUAGUCAUCAUAGCCUCCAUACCCUCCCAACAGAGGAUUGAGCAUCA
# B13: 31508769_31511148_1743_CDS_ENSG00000113360_ENST00000513349|human|control|control (ssRNA)
# RNA: GGGAGUUCUACAGUCCGACGAUCAGGGUGGGCCUUUUUGCGUUUGAUUUCUGCAAUAACGUCAAAAACUUCAGAGUCUGAGCUGCUAGAACAGGUGCUGUCCUCAUCAGACUCACACUCGGAUUCACUGGAACUCUCUAAAUCCAACAGAGGAUUGAGCAUCA
# B14: chr1:163112212:163112213:-_ENSG00000143248_ENST00000313961|hu_hu|hu_hu_hu_mus_False|48_48 (ssRNA)
# RNA: GGGAGUUCUACAGUCCGACGAUCUUUUAUUAUCAGUAAGAGUGAGUUACAUACUAGGCAAAGUAUUGGAUACAAUAAUCAGGAAACAAACACAAUUGGUCCAGAAUUUAAAACUUUAUGAGCGAAGUGCUGGCACAGGACUUACAACAGAGGAUUGAGCAUCA
# B15: chr3:127788656:127788657:+_ENSG00000058262_ENST00000243253|hu_hu|motif|central (ssRNA)
# RNA: GGGAGUUCUACAGUCCGACGAUCCACUUUCACAGUUCUUUUUGCCAGUGCCAGGAUAAAAAGCAAAAUUUUAAAUUGGAAAAUGUCGGGCACUUUACACAGUGGAAUGAAAGAAUACGAAAUUCAAAAACAUUAUUAAAAGUCCAACAGAGGAUUGAGCAUCA
# B16: 95941554_95941674_2216_3pUTR_ENSG00000164938_ENST00000448464|human|control|control (ssRNA)
# RNA: GGGAGUUCUACAGUCCGACGAUCGCCAGAGUGGUUAAAGAUUUUGCCUGAAGUUAAAACAAAAAAUGAAAAGUCACUUGGACUGCAGGGAAGAAUACUUACAAUACAAGGCAAUUAAAAAAAAAAAAAGAAAAAAGUUGAGCCCAACAGAGGAUUGAGCAUCA
# B17: chr3:154749246:154749247:-_ENSMUSG00000053870_ENSMUST00000066568|mus_hu|FALSE|FALSE (ssRNA)
# RNA: GGGAGUUCUACAGUCCGACGAUCGCCAUUUUUAUUAUUAAAAAUAGAAUUACAGUUGAGGAGAGAAGUGCCAGUGAAUACUUAGAACUUCACUGGACCAAAAGCCUCAAAAAAGAUGGAAAAAUUCCAAAGGUAUGCUUAGAACAACAGAGGAUUGAGCAUCA
# B18: chr17:65740002:65740003:+_ENSG00000130935_ENST00000581375|hu_hu|hu_hu_hu_mus_False|48_58 (ssRNA)
# RNA: GGGAGUUCUACAGUCCGACGAUCAACAAAUCUUUCUUCCCUGGACGAACAGGAAGAUUCAUAUUAAAAAAAAUAUAUGUCUAUGAAGGAGAAUUGAGUGGCCACACCUUUACUCCCAGCACUUUGGGAGGUGGAUCUCUGAGUCAACAGAGGAUUGAGCAUCA
# B19: chr16:94664382:94664383:+_ENSMUSG00000040785_ENSMUST00000117648|mus_hu|motif|central (ssRNA)
# RNA: GGGAGUUCUACAGUCCGACGAUCAAAAGCUGGUGCUGAAGAUGAAUCUGACACUGGUUUAGACUUUACAUCUGGUUUAAAUUCCCGGGCAGCUGGAUUCAGUUGUAGUUUAACUCGUACAUACUCCCCUGCUUUUGAAAUUUCCAACAGAGGAUUGAGCAUCA
# B20: chr3:127788656:127788657:+_ENSG00000058262_ENST00000243253|hu_mus|motif|central (ssRNA)
# RNA: GGGAGUUCUACAGUCCGACGAUCAAUUCACUUCUACUGGUUUUUUGCCAAUGCCAGAAAAAGCAAAAUUUCAAAUUGGAAAUUUCCGGGCACUUUACACAGUGGAAUGAAAAGAUAUGAAAUUUUAAAAAAAAUUAAAAAAAACAACAGAGGAUUGAGCAUCA
# Target: T1, UNK ZnF1-3
# Assay: nsRBNS (natural sequence RNA bind-n-seq); RBNS binding buffer (assumed for nsRBNS): 25 mM Tris pH 7.5, 150 mM KCl, 3 mM MgCl2, 0.01% Triton X-100, 500 ug/ml BSA, 20 U/ml SUPERase-In, 4 C; UNK is unkempt and MSI1 is Musashi-1; names of the RNAs are library labels; protein concentration not given here; high values mean tight binding
row,Binder,binding signal
1,B1,7.05 enrichment R
2,B2,3.93 enrichment R
3,B3,1.64 enrichment R
4,B4,4.87 enrichment R
5,B5,0.91 enrichment R
6,B6,1.02 enrichment R
7,B7,0.71 enrichment R
8,B8,1.07 enrichment R
9,B9,2.62 enrichment R
10,B10,1.16 enrichment R
11,B11,0.83 enrichment R
12,B12,1.11 enrichment R
13,B13,0.49 enrichment R
14,B14,1.39 enrichment R
15,B15,4.09 enrichment R
16,B16,12.6 enrichment R
17,B17,2.22 enrichment R
18,B18,1.64 enrichment R
19,B19,1.16 enrichment R
20,B20,6.28 enrichment R
